# Rows were chosen to be rich in hits. Some 1.4% of all compounds tested hit in one or more screens of this group.
# BRCA1 expr act: qHTS Assay to Identify Small Molecule Activators of BRCA1 Expression; Potency, µM (highest dose often 46.1 µM), most hits filed as activators; MCF7-BRCA1-FFLuc reporter, luminescence, 48 h; response scale: scaled: vehicle 0%, 10 µM genistein 100%; hit rate 1.1% among 380,000; also: nearly all actives have a fitted effect of over 80% in size
#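 MCF7 cells carrying a BRCA1-firefly luciferase reporter (2000 cells/well, phenol-red free MEM) were attached for 2 h at 37 °C, then given compounds for 48 h. Luminescence was read 15 min after luciferase reagent; activity normalized to genistein (10 microM) and DMSO.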
# Nrf2 activator: qHTS of Nrf2 Activators. hit rate 0.31% among 410,000. AREc32 ARE-luciferase reporter (MCF7-derived line), luminescence, 24 h. AID 624171, 2012. Potency, µM (series often up to 46.1 µM), usual class: activators; also: nearly all actives have a fitted effect of over 65% in size
#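 AREc32 cells carrying an ARE-driven firefly luciferase reporter were seeded at 1000 cells/well in OPTI-MEM with 5% FBS, then exposed to compound for 24 hr at 37 deg C. Luminescence was read with Steady-Glo after 30 min at RT.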
# IL-2 act: qHTS of IL-2 Activators; hit rate 0.065% among 360,000; IL-2 activation reporter assay, cell-based qHTS; stimulated with anti-CD3/CD4/CD28 beads; in transgenic mouse T cells; activation, % (series mostly up to about 46 µM); in the data active = activation above about 50%; inconclusive = mostly about 30% to 49%
#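 Unstimulated transgenic mouse T cells, 750 per well, received compound and, after 60 minutes, anti-CD3/anti-CD4 bead plus anti-CD28 stimulation. EGFP and DsRed were quantified after 18 hours.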
# N370S GC mod: qHTS Assay for Inhibitors and Activators of N370S glucocerebrosidase as a Potential Chaperone Treatment of Gaucher Disease; N370S GC spleen homogenate, 4MU-glucoside fluorescence; Potency, µM (titrated, usually from 59.4 µM), usual class: inhibitors; hit rate 0.092% among 330,000; AID 2101, 2009
# Chronic BCR inh: qHTS Assay to Find Inhibitors of Chronic Active B-Cell Receptor Signaling; ABC-DLBCL IkBa-CBG/CBR reporter, luminescence ratio, 4 h; Potency, µM (doses to about 46.1 µM), hits mostly inhibitors; hit rate 0.05% among 340,000; active = well fitted inhibition curve with a large enough effect in the signal ratio, with a control signal flat, not every such curve was filed as active; inconclusive = small, poorly fitted or top-dose-only effect, or effect the other way, or a change in a side signal; the % refers to the signal ratio
#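 Cell line TMD8 (human ABC DLBCL), stably expressing tet-inducible CBG68-IkBa fusion and CBR; IMDM/0.5% FBS; cpd up to 46 uM; dox induction, 4 h, 37C/5% CO2; dual luminescence; green/red ratio; MG132 control.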
# a7 integrin act: qHTS for Activators of Integrin-Mediated Alleviation for Muscular Dystrophy; Potency, µM (series often up to 38.3 µM), hits mostly activators; hit rate 0.064% among 350,000; AID 624291, 2012; alpha7betagal myoblasts, beta-gal FDG fluorescence, 48 h; also: nearly all actives have a fitted effect of over 60% in size
#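 alpha7betagal+/- myoblasts (passage 13, 250/well) treated 48 h at 37C with compounds at 1:260 dilution of DMSO stock. Lysed, then beta-galactosidase activity read as FDG fluorescence (ex 480/em 540) after 30 min, with pre-read for autofluorescence.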
# Hits are given with their value; – = inactive; ? = inconclusive; · = no result given; [ ] = another dose, or the depositor's remark. Unless noted, calls follow the shape of the dose curve; as a rule, active = well fitted curve in the direction sought with a large enough effect; inconclusive = small, poorly fitted or top-dose-only effect, or another doubt; inactive = no such curve, though single readings can be large; an effect the other way counts as inactive or inconclusive.
SMILES,BRCA1 expr act,Nrf2 activator,IL-2 act,N370S GC mod,Chronic BCR inh,a7 integrin act
O=C(Nc1ccc2c(c1)OCO2)c1ccc2sc([C@H]3C[C@H](O)[C@@H](CO)O3)nc2c1,8.9µM,–,–,·,·,·
Cn1cccc1C(=O)NC1CCCCCC1,10µM,–,–,·,?,–
NC(=O)c1ccccc1NC(=O)CCc1ccccc1,11µM,–,–,–,?,–[7.66 µM]
COCCNC(=O)c1ccc2c3n(nc2c1)-c1ccc(Cl)cc1CO3,?,–,–,–,?,–
Cc1ccc(-c2nnc(-c3cccnc3)o2)cc1,4.5µM,–,–,–,–,–
COc1ccc(-c2nc3c(c4c2C[C@H](c2ccccc2)OC4)CN(S(=O)(=O)c2ccc(Cl)c4nonc24)CC3)c(C)c1,·,·,·,–[12.8 µM],·,·
COc1ccc(/C=N/N=C2/SCC(=O)N2Cc2ccccc2)cc1,5.62µM,–,–,–,–,–
CC1(C)CC(=O)C2=C(C1)NC1=C(C(=O)c3ccccc31)C2c1cc([N+](=O)[O-])ccc1O (centres undefined),–,–,–,14µM,–,–
Cc1cc(C)cc(N=Cc2c(O)c3ccccc3oc2=O)c1,–,–,–,–,?,–
CCOc1ccc(-c2ccc(SCC(=O)Nc3nnc(CC)s3)nn2)cc1,?,–,–,–,–,–
Brc1cccc(-c2nc(-c3ccncc3)no2)c1,–,11µM,–,–,–,–
O=C(Nc1cccc2ccccc12)/C(Cl)=C/c1ccccc1,–,10µM,–,–,?,–
Cc1nc2ccc(NC(=O)Cc3cccc(F)c3)cc2s1,–,–,–,–,–,?
CNc1cccc(-c2ccccc2C(C)=O)n1,–,–[9.22 µM],–,·,·,·
Cc1nnc(-c2ccccc2)o1,–,–,–,–,–,?
CCN1CCN(Cc2ccccc2NC(=O)Nc2ccc(C)cc2)CC1,6.31µM,–,–,–,–,–
COc1cccc(/C=N/n2c(N)nc3ccccc32)c1OC,10µM,–,–,–,–,–
O=C(CNS(=O)(=O)c1ccc(Br)s1)N1CCCC1,–,–,–,–,–,–
O=c1[nH]c(CSc2ccccn2)nc2ccccc12,–,–,–,?,–,–
Nc1cc([N+](=O)[O-])cc(N)c1N,–,·,·,·,·,·
C(=N\Nc1nc2ccccc2[nH]1)/c1ccccn1,–,–,–,–,?,–
O=C(CCc1ccccc1)Nc1ccc2c(c1)OCCO2,11µM,–,–,–,?,–
Cc1ccc(S(=O)(=O)CCC(=O)Nc2nc(-c3cccnc3)cs2)cc1,–,–,–,–,?,–
CCCc1nc(-c2ccc(-c3ccc(F)cc3)cc2)no1,3.98µM,–,–,–,?,–
O=C(c1ccccc1)c1ccc(N2CCOCC2)cc1,?,–,–,·,·,–
SMILES,BRCA1 expr act,Nrf2 activator,IL-2 act,N370S GC mod,Chronic BCR inh,a7 integrin act
Cc1ccc(OCC(=O)Nc2ccc(C)c(F)c2)c([N+](=O)[O-])n1,6.3µM,–,–,–,–,–
O=S(=O)(c1ccc2ncccc2c1)N1CCN(c2nc(-c3cccs3)nc3ccccc23)CC1,–,·,·,·,·,·
O=C(c1ccco1)n1nc(-c2ccco2)nc1SCc1ccccc1,?,–,–,–,?,–
O=S(=O)(c1ccc2c(c1)CCCC2)N1CCN(c2nc(-c3ccccc3)nc3ccccc23)CC1,–,·,·,·,·,·
COc1ccc(Cl)cc1NC(=O)Cn1cccc1,–,–,–,–,–,–
O=C(NCc1cccs1)c1cc2c(s1)CCCC2,12.6µM,–,–,–,?,–
O=C1Nc2ccccc2CN2C(=O)c3cc(Cl)ccc3NC(=O)C12 (centres undefined),–,–,–,·,·,·
COC(=O)c1c(-c2cc(C)ccc2C)csc1NC(=O)C1CC=CCC1C(=O)O (centres undefined),–,–,–,–,–,–
CCOC(=O)c1ccc(NC(=O)CC2C(=O)N(c3cccc(OC)c3)C(=O)N2Cc2ccc(OC)cc2)cc1 (centres undefined),·,–,·,·,·,·
O=C(Cn1cccc1C(=O)c1ccccc1)NCCCc1ccccc1,–,–,–,–,–,3.98µM
Cc1ccc(OCCn2cnc3ccccc3c2=O)c([N+](=O)[O-])c1,4.47µM,–,–,–,–,–
O=C(Nc1ccc(Cl)cn1)c1cnn2c1NC(=C1CC1)C=C2C(F)F,–,·,·,·,·,·
O=C(NNCc1ccccc1)c1ccccn1,1.1µM,–,–,·,·,–
O=C(NCC1CCCO1)NC1(C(F)(F)F)Oc2ccccc2O1 (centres undefined),–,15.8µM,–,–,–,–
S=C(c1ccc(-c2ccccc2Cl)o1)N1CCOCC1,7.1µM,–,–,–,?,–
CCOC(=O)C1=C(COC(=O)c2cccc(Br)c2)NC(=O)NC1C (centres undefined),–,–,–,–,–,–
Cc1ncc(N=Nc2ccccc2)c(-c2ccccc2)n1,–,3.98µM,–,–,–,–
COc1ccc2occ(C(=O)c3cccs3)c2c1,–,10µM,–,–,?,–
NC(=O)c1ccsc1NC(=O)CSc1ccccc1F,11µM,–,–,–,?,–
CCOc1ccc2nc(NS(=O)(=O)Cc3ccccc3)sc2c1,–,–,–,–,7.3µM,–
COC(=O)C1=C[C@@H](C(=O)OC)[C@H]2C3=C(C(=O)[C@@]2(C)NC(=O)c2ccccc2)[C@H](C)C(C(=O)OC)=C(C(=O)OC)[C@@H]3C1,·,·,·,–,·,·
Cc1cc(C)cc(N(CC(=O)Nc2ccc(Br)cc2)S(=O)(=O)c2c(C)[nH]c(=O)[nH]c2=O)c1,–,–,–,1.6µM,–,–
O=C(CN1C(=O)NC2(CCCCCC2)C1=O)Nc1cccc(F)c1,–,–,–,·,?,–
Cc1c(C(=O)NC2CC2)oc2ccccc12,–,–,–,·,?,?
Nc1n[nH]c(-c2ccc(F)cc2)n1,–,–,–,–,–,–
COc1cc(S(=O)(=O)NCC2(N3CCCCC3)CCCCC2)ccc1NC(C)=O,–,–,–,–,–,–
COc1ccc(-c2nnn(Cc3ccccc3)n2)cc1,10µM,–,–,–,–,–
COc1cccc(NC(=O)Nc2cccs2)c1,12.6µM,–,–,–,–,–
